In the library only some 5.8% were active in any assay of this set; here they are far more common.
KB-V1 MDR tox: KB-V1 MDR subline cytotoxicity; KB-V1 MDR cells viability, CellTiter-Glo, 72 h; Potency, µM (doses to about 46.1 µM), hits mostly cytotoxic; hit rate 3.4% among 400,000; further: on the % scale 0 is the no-effect control and ±100 the full control effect; nearly all actives have a fitted effect of over 60% in size
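Cytotoxicity toward P-gp-expressing KB-V1 cells was determined as loss of CellTiter-Glo luminescence after 72 h at 37 degrees C. Compounds were tested in quantitative HTS format across a concentration range, with curves fitted to normalized data.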
MCF10A rereplic: induces DNA re-replication in MCF 10a normal breast cells; hit rate 2.9% among 350,000; Potency, µM (doses to about 46.1 µM), for the others: at the top dose activity, positive = re-replication, usual class: activators; MCF 10A DNA re-replication, Hoechst nuclear intensity, 48 h; further: % of control where 0% means no effect; nearly all actives have a fitted effect of over 50% in size
PINK1 expr mod: PINK1 expression modulation. PINK1 immunofluorescence, high-content cytometry, 24 h. AID 624263. Potency, µM (top dose mostly 76.6 µM), for the others: top-dose activation (PINK1 increase), usual class: activators. hit rate 0.2% among 410,000; active means well fitted activation curve with a large enough effect; inconclusive means small, poorly fitted or top-dose-only effect; cell line not stated here; further: % of control where 0% means no effect; nearly all actives have a fitted effect of over 65% in size
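Compound titrations (5 concentrations, 24 h) on a stable cell line; DMSO and CCCP controls. Endpoint: fixed-cell PINK1 immunofluorescence with mitochondrial, cell and nuclear markers, scanned by microplate cytometer.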
KB-3-1 cytotox: kills parental KB-3-1 adenocarcinoma cells | hit rate 1.4% among 400,000 | KB-3-1 viability, CellTiter-Glo ATP luminescence, 72 h | AID 1347075 | Potency, µM (series often up to 46.1 µM), most hits filed as cytotoxic; further: on the % scale 0 is the no-effect control and ±100 the full control effect; nearly all actives have a fitted effect of over 60% in size
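KB-3-1 cells, DMEM (no phenol red) + 10% FBS; compound by pin transfer, 72 h, 37 °C. Readout: CellTiter-Glo luminescence after 10 min. Data normalized, curve-fitted.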
SW480 rereplic: DNA re-replication induction in SW480 cells; AID 624297; hit rate 1.8% among 340,000; Potency, µM (doses to about 46.1 µM), without a hit: top-dose re-replication activation, actives largely listed as activators; SW480 DNA re-replication, Hoechst DNA content imaging, 48 h; further: % of control where 0% means no effect; nearly all actives have a fitted effect of over 55% in size
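Image-based read-out: total Hoechst fluorescence of nuclei (405 nm excitation, 500-530 nm emission), with hits raising the fraction of high-intensity nuclei. SW480 colon cells incubated 48 hr with compounds at 37 C.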
ALOX12 inh: inhibitors of human 12S-lipoxygenase ALOX12; P18054; purified 12hLO, xylenol orange hydroperoxide absorbance; Potency, µM (highest dose often 108 µM), for the others: top-dose activity change, negative = inhibition, actives largely listed as inhibitors; hit rate 1.1% among 580,000; further: on the % scale 0 is the no-effect control and ±100 the full control effect
Target sequence (P18054 whole entry, looked up): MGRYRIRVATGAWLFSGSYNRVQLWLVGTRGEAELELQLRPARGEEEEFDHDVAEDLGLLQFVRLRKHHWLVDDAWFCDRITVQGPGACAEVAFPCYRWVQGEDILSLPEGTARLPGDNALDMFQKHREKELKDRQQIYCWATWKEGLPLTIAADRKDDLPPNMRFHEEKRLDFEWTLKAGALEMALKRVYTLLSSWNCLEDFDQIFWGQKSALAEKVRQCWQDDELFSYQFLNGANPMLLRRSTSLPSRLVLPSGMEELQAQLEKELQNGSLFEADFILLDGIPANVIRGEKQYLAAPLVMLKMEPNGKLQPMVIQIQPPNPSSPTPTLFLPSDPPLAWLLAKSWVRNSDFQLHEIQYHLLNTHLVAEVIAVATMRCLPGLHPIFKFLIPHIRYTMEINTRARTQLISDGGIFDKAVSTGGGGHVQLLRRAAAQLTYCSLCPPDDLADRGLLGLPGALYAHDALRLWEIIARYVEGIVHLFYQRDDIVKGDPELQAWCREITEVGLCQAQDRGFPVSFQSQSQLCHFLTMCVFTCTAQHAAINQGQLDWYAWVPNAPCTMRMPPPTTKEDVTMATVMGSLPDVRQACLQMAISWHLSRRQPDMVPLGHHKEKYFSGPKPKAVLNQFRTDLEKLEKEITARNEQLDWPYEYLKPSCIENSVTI
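Hydroperoxide product was detected by ferrous iron/xylenol orange as the 573 to 405 nm absorbance ratio. Arachidonic acid at 40 uM (final) was turned over for 30 min at room temperature by 150 nM human 12hLO, pH 7.0 Hepes buffer, after 15 min compound preincubation.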
The depositor's hits bear a star; i = inactive; ? = inconclusive; . = no result shown; ! = not active in a repeat; [ ] = dose if it differs, or a comment. Unless noted, the call rests on the fitted dose curve; in most records, active means well fitted curve in the direction sought with a large enough effect; inconclusive means small, poorly fitted or top-dose-only effect, or another doubt; inactive means no such curve, though single readings can be large; an effect the other way counts as inactive or inconclusive. Potency means the concentration at half of the fitted maximal effect.

SMILES | KB-V1 MDR tox | MCF10A rereplic | PINK1 expr mod | KB-3-1 cytotox | SW480 rereplic | ALOX12 inh
Clc1ccc(CN2CCC(Cc3ccccc3)CC2)cc1 | ? | ? | 8.7% | i | 4.5% | ?
Cn1c(=O)[nH]c(=O)c2c1nc(SCCCc1ccccc1)n2Cc1ccccc1 | . | . | . | . | . | -7.4%
COc1ccc(C2=Nn3c(nnc3-c3ccccc3OC)SC2)cc1OC | 1.16µM*! | 0.366µM* | 4.0% | 0.013µM* | 0.366µM* | -21.7%
Cc1ccc(S(=O)(=O)N2CCN(C(=O)C(CC(C)C)NC(N)=O)CC2)cc1 (stereo unspecified) | . | . | . | . | . | -16.6%
CCc1nnc(CC)n1N | . | . | . | . | . | 45.0%
O=C(O)/C=C/c1ccc(-c2ccccc2)s1 | . | . | . | . | . | 25.3%
N#CC1=C(N)Oc2c(ccc3cccnc23)C1c1cccnc1 (stereo unspecified) | ? | 8.2µM* | 23.0% | ? | 2.59µM* | ?
C#CCN1C(C)=C(C(=O)OC)C(c2cccc([N+](=O)[O-])c2)C(C(=O)OCC)=C1C (stereo unspecified) | 11.6µM* | 3.2% | 1.5% | i | 2.5% | -3.4%
Cc1sc(NC(=O)c2ccco2)c(C(c2cccnc2)N2CCN(CCO)CC2)c1C (stereo unspecified) | i | 26.0% | 2.3% | i | -22.2% | 4.7%
O=C1NC2(CCN(C(=O)Cc3ccccc3)CC2)Oc2ccccc21 | . | . | . | . | . | 15.8%[176 µM]
COc1cc([N+](=O)[O-])cc2cc(C(=O)NC3CCCCCC3)c(=O)oc12 | . | . | . | . | . | 14.4%
CN1C[C@H](NC(=O)NC2(c3ccccc3)CCOCC2)CCC[C@@H](C(=O)NCc2cc(F)cc(F)c2)CC1=O | . | . | . | . | . | 22.4µM*
COC(=O)Nc1ccc2ccc3c(NC(=O)OC)ccc4ccc1c2c43 | . | 20.6µM* | 17.8% | . | ? | 2.8%
Cc1ccc(C(=O)NCC(NC(=O)c2ccc(C)nc2)C2CC2)cn1 (stereo unspecified) | . | . | . | . | . | 5.6%
CC(C)S(=O)(=O)C1=NSC2=NC(=O)/C(=C\c3ccc(-c4ccccc4)o3)C(=N)N21 | 16.4µM* | 16.4µM* | 16.2% | i | ? | 25.1µM*
COc1cc(F)ccc1-c1ccc(=O)n(Cc2c(F)cccc2Cl)n1 | . | . | . | . | . | -19.5%
COc1cccc2cc(-c3cc(=O)oc4c(C)c(C)ccc34)oc12 | . | . | . | . | . | -23.4%
O=C1NC(=O)C(c2cn(-c3ccccc3)nc2-c2ccc(F)cc2)N1 (stereo unspecified) | i | 18.4µM* | 2.5% | i | ? | 0.0%
CCN(CC)CCCN1C(=O)c2oc3ccccc3c(=O)c2C1c1cccnc1 (stereo unspecified) | i | 21.3% | -2.1% | i | -6.7% | -22.4%
Cc1ccc(-c2nc3ccccc3o2)cc1NC(=S)NC(=O)c1cccs1 | i | ? | 7.6% | i | -4.6% | ?
COc1ccc(C(=O)CC(=O)c2ccc(OC)cc2)cc1 | ? | 4.3% | 4.2% | i | 1.4% | 10.5%
COC(=O)c1cc(Nc2cc(C)c3ccc(O)cc3n2)cc(C(=O)OC)c1 | i | 14.6µM* | 4.8% | i | ? | 11.9%
CC(C)Cc1ccc(C(C)C(=O)Nc2ccccc2O)cc1 (stereo unspecified) | ? | 12.0% | ? | 20.6µM* | -70.9% | ?
Cc1cc(N2CCN(c3nc4ccccc4s3)CC2)n2ncnc2n1 | 1.03µM* | 17.0% | 1.6%[38.3 µM] | 2.59µM* | -13.0% | 4.3%
COc1cc(N/N=C(\C)c2ccc(O)c(C)c2)nc(-c2ccccc2)n1 | i | ? | -1.0% | i | ? | -3.2%
SMILES | KB-V1 MDR tox | MCF10A rereplic | PINK1 expr mod | KB-3-1 cytotox | SW480 rereplic | ALOX12 inh
Cc1ccc(-c2nc3cccnc3o2)cc1NC(=O)COc1ccc(C(C)(C)C)cc1 | ? | 18.4µM* | 25.2% | ? | ? | 1.8%
CCOc1ccccc1CN1CCN(c2cc(C)nc(N)n2)CC1CCO (stereo unspecified) | . | . | . | . | . | 49.5%
O=C(NC(=S)Nc1nc(-c2ccc(Cl)cc2)cs1)c1cccs1 | i | ? | 6.2% | i | -136.9% | -0.4%
COc1ccc(-n2c(=O)c3c4c(sc3n(CC(=O)NCc3ccco3)c2=O)CCC4)c(OC)c1 | 16.4µM* | 11.0% | 0.2%[38.3 µM] | i | -0.5% | .
CCn1c(=O)n(CC(=O)N(C)Cc2ccc(C)cc2C)c2ccccc21 | . | . | . | . | . | -1.9%
Cc1ccc(-c2cnc3ccccc3n2)cc1C | i | 18.4µM* | 0.9% | i | -7.9% | -7.5%
CN(CC1CCCN(CCc2ccc(Cl)cc2)C1)C(=O)CC(F)(F)F (stereo unspecified) | i | 16.6% | -0.5% | i | 5.8µM* | -20.6%
O=C(CCl)NNC(=O)c1c(O)c2ccccc2[nH]c1=O | ? | 19.9% | 4.6% | 14.6µM* | ? | 8.2%
COc1ccc(C(=O)Nc2sc3c(c2C(N)=O)CCCC3)cc1OC | . | . | . | . | . | 230.8%
O=C(Nc1ccncc1)C1CCCN(S(=O)(=O)c2cccc3cccnc23)C1 (stereo unspecified) | i | 9.2µM* | 0.5% | ? | 2.06µM* | 422.2%
Cc1ccc(C)c(NC(=O)C(Sc2nc3ccc(C)cc3[nH]2)c2ccccc2)c1 (stereo unspecified) | i | 20.6µM* | ? | i | ? | 8.9%
Cc1cc2c(cc1C)CSC(c1ccccc1OC(=O)C(C)(C)C)SC2 | i | 11.6µM* | 2.8% | i | 6.7% | -6.9%
CCOC(=O)N1CCC(n2c(SCC(=O)N3CCC(C)CC3)nc3ccccc3c2=O)CC1 | 20.6µM* | ? | 0.4% | ? | 11.8% | -4.8%
Cc1ccccc1N1C(=O)C(Oc2ccc(Cl)cc2)C1CNC(C)(C)C (stereo unspecified) | 5.8µM* | 11.9% | 15.7% | i | ? | ?
Cc1noc(C)c1-c1cc2cc(CN(C)C)oc2c(N2CCOCC2)n1 | . | . | . | . | . | 1.5%[176 µM]
CCCC(c1nnnn1CC1CCCO1)N1CCN(c2cc(Cl)ccc2C)CC1 (stereo unspecified) | ? | 5.17µM* | 5.0% | ? | 19.4% | ?
COc1ccccc1CNS(=O)(=O)c1ccc(-c2cnc(C3CC3)o2)cc1 | 5.8µM*! | ? | 1.6% | ? | ? | 36.0%
CCN1CCN(Cc2ccc(NC(=O)c3ccc(C)c(NC(=O)c4c[nH]c5cc(C(F)(F)F)ccc5c4=O)c3)cc2C(F)(F)F)CC1 | ? | 11.6µM* | -2.7% | 2.31µM* | 1.84µM* | ?
CCCC1C=CCN1C(=O)c1cc(-c2ccncc2)nc2ccccc12 (stereo unspecified) | . | . | . | . | . | -17.1%
C=CCn1c(=S)[nH]c2scc(-c3ccc(C)o3)c2c1=O | i | 16.4µM* | 0.1% | i | ? | -21.2%
Cc1ccc(NC2(c3nnnn3-c3ccccc3C)CCCCC2)c(C)c1 | . | . | . | . | . | -10.1%

Compound activity as filed in PubChem BioAssay.
